Sampled rows, rich in hits. Any-hit rate of the full collection: about 2.3%.
Kir21 block: inhibitors of mouse Kir2.1 inward-rectifier potassium channel; Inward rectifier potassium channel 2 (Mus musculus), P35561; HEK293-Kir2.1, FluxOR thallium flux fluorescence; stronger effect = lower value; B-score at 10 µM; actives 0.85% (n = 310,000);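 active = fluorescence ratio B-score at or below minus 3 SD of library scores, with starting-brightness B-score within 2 SD, cut at about -4.2 in these data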;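 also: channel flux triggered by added potassium and thallium sulfate stimulus; B-score of peak minus minimum fluorescence over baseline after thallium stimulus; more negative B-score means stronger Kir2.1 block with less thallium influx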
Target sequence (P35561 whole entry, looked up): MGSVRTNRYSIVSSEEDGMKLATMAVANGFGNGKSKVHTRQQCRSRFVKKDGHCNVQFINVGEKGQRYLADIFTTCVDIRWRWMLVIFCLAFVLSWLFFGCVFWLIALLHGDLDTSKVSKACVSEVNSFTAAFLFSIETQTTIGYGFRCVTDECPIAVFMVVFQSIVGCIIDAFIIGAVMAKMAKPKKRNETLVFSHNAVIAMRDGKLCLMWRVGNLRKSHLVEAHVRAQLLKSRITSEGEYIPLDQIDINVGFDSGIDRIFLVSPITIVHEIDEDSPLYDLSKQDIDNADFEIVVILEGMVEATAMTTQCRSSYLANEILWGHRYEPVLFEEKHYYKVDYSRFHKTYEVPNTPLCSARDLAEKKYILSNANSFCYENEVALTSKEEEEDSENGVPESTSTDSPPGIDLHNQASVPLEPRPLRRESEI
FID counter: compounds displacing fluorescent DNA intercalator, primary screen, artefact control for HCV NS3 helicase inhibitor project, biochemical, FID fluorescence. DNA fluorescent intercalator displacement. inhibition, % at 7.9 µM. actives 0.17% (n = 290,000); in the data active = inhibition above about 37%;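 also: 0% = vehicle and 100% = reference compound; higher means more ethidium bromide displaced from hairpin DNA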
Rce1 inhib: yeast Rce1p protease inhibitors, primary screen, biochemical, fluorescence, cell-free homogeneous. CAAX prenyl protease 2 (Saccharomyces cerevisiae (strain ATCC 204508 / S288c)), Q03530. actives 0.27% (n = 290,000). yeast membranes, quenched prenylated peptide cleavage fluorescence. calls only;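 active = fall in fluorescence gain of 50% or more versus controls, with final raw signal at or below 3038400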;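 also: plate controls were neutral control wells for no effect and wells lacking membranes for full effect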
PfM18AAP inh: PfM18AAP inhibitors, malaria aminopeptidase, primary screen, biochemical, QFRET, recombinant enzyme; H-Glu-NHMec fluorogenic cleavage; inhibition, % at 7.35 µM; M18 aspartyl aminopeptidase (Plasmodium falciparum 3D7); actives 1.2% (n = 290,000); AID 1822, 2009;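 active = inhibition above the campaign mean inhibition over all tested compounds plus 3 SD, cut at about 28% in these data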;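 also: 0% = plate median of test compound wells and 100% = 2 mM ZnCl2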
Active calls of the source: *; i = inactive; · = no result shown; + = active, no number.

SMILES	Kir21 block	FID counter	Rce1 inhib	PfM18AAP inh
CC(=O)c1c(C)[nH]c(C(=O)OCc2ccc(Br)cc2)c1C	0.13	-8.5	+	-5.2
CC(NCC(O)COc1ccc2ccccc2c1)c1ccccc1 (configuration not stated)	-3.09	19.6	i	-0.8
Cc1ccc(CNC(=O)c2ccc(N3CCC4(CC3)CC(c3ccccc3)=NO4)c(NC(=O)c3ccc(Cl)c([N+](=O)[O-])c3)c2)cc1	0.66	·	i	·
Cc1cccc2nc(CNC(=O)C3CCC(=O)N(Cc4ccccc4F)C3)cn12 (configuration not stated)	-1.16	-11.2	·	-1.4
CCOC(=O)N1CCN(Cc2nc3cc(NC(=O)c4ccco4)ccc3n2CC)CC1	2.45	-44.3	i	-3.0
CCc1nc(C)cn1S(=O)(=O)c1cc(Br)c(C)cc1OC	-12*	-14.6	i	-2.9
CCC1CCCCN1C(=O)CCS(=O)(=O)c1ccccc1 (configuration not stated)	0.78	-12.2	i	1.0
O=C(c1cc(=O)[nH]c2ccccc12)N1CC=C(c2ccccc2)CC1	-0.08	·	i	·
Cc1cc(C)c(NS(=O)(=O)c2cccc3cccnc23)c(C)c1	-4.37*	-16.6	i	-3.9
CCN(CC)CC(=O)Nc1cccc2c1C(=O)c1ccccc1C2=O	-0.14	17.5	·	6.8
Cc1ccc(NC(=O)CSCC(=O)Nc2ccccc2N2CCCC2)cc1	-6.66*	·	i	·
CC(C)C(=O)NC(c1ccco1)c1ccc2cccnc2c1O (configuration not stated)	0.09	-15.8	i	30.3*
Cc1c(NC(=O)Nc2ccc(C#N)cc2)c(=O)n(-c2ccccc2)n1C	0.9	-8.6	i	2.5
COc1cc(/C=C/C(=O)O)cc(S(=O)(=O)Nc2ccc(F)cc2)c1OC	0.41	-15.2	i	-1.4
COc1cccc(-n2sc3c(c2=S)-c2cc(OC)ccc2NC3(C)C)c1	-0.08	-1.0	i	9.7
Cc1cccc(CN2CCCC(C(=O)c3ccc4c5c(cccc35)CC4)C2)n1 (configuration not stated)	-4.21*	1.5	i	2.9
COc1ccccc1-n1c(CNC(=O)c2cccc([N+](=O)[O-])c2C)n[nH]c1=S	-0.21	-5.0	i	23.5
COc1ccc(OC)c2sc(N(CCCN(C)C)C(=O)CCS(=O)(=O)c3ccccc3)nc12	-3.29	·	i	·
O=C(/C=C/c1ccc(O)c(O)c1)c1ccc(S(=O)(=O)N2CCCCCC2)cc1	-1.94	-3.8	i	59.8*
O=c1c(O[C@@H]2O[C@H](CO)[C@@H](O)[C@H](O)[C@H]2O)c(-c2ccc(O)c(O)c2)oc2cc(O)cc(O)c12	0.36	-3.8	i	68.0*
Cc1nc2ccc(NC(=O)c3cc(Cl)ccn3)cc2s1	-1.46	-19.8	i	10.8
CC(/C=C1\SC(=S)N(CCC(=O)Nc2ccc(O)cc2)C1=O)=C\c1ccccc1	-1.08	-9.9	i	1.9
CCOC(=O)C1(CCc2ccccc2)CCN(Cc2ccc(O)cc2)CC1	-4.46*	17.4	i	-10.3
Cc1ccc(NC2c3ncccc3C(=O)N2c2ccccc2C)cc1C (configuration not stated)	-1.72	-1.4	i	28.9*
O=C1CCN(CCc2ccccc2)CCN1CCSc1ccccc1	-0.68	-21.1	i	0.4
SMILES	Kir21 block	FID counter	Rce1 inhib	PfM18AAP inh
C#CCOc1ccc(C2C3=C(CC(C)(C)CC3=O)N(CC(=O)O)C3=C2C(=O)CC(C)(C)C3)cc1OC	-0.21	-21.1	i	31.6*
Brc1nnc2n1-c1ccccc1Sc1ccccc1-2	-6.02*	-15.2	·	-0.7
COc1cccc(CNc2ccc(S(N)(=O)=O)cc2)c1OCc1ccccc1F	-5.07*	-20.4	i	1.7
COc1cccc(/C=N/n2c(COc3ccccc3)n[nH]c2=S)c1OC	-0.77	-31.7	i	31.7*
COc1ccc(Br)cc1CN(C)CC(=O)Nc1ccccc1Cl	-5.42*	-10.4	i	-0.8
COC(=O)C[C@H]1c2cc(C(F)(F)F)ccc2S(=O)(=O)N1C(C)(C)C	-2.19	·	i	·
COc1ccc(-c2cc(C(F)(F)F)nc(SCC(N)=O)n2)cc1	0.48	-10.9	i	-2.0
Cc1ccc2[nH]c3c(NCCN4CCOCC4)ncnc3c2c1	0.86	23.4	i	-2.8
Cc1ccc(C)c(NC(=O)CN(C)C(=O)c2ccccc2Cc2ccccc2)c1	-4.27*	·	i	·
CN(C)c1nc(=NCc2ccco2)ss1	-0.81	-2.1	i	46.5*
O=C(NC(Nc1nc2ccc([N+](=O)[O-])cc2s1)(C(F)(F)F)C(F)(F)F)c1ccccc1Cl	-5*	-1.6	i	1.2
O=C(c1ccc2c3c(cccc13)CC2)C1CCCN(Cc2cccnc2)C1 (configuration not stated)	0.02	-1.7	i	2.5
